# Screening data (PubChem BioAssay)
# TGFb SMAD3 inh: inhibitors of TGF-b signaling; AID 588855; HepG2 CAGA-GFP TGF-b/SMAD3 reporter, GFP fluorescence, 18 h; TGF-beta stimulated, 500 pg/mL final; actives 1.2% (n = 410,000); Potency, µM (titrated, usually from 46.1 µM), without a hit: at the highest dose activity, negative = inhibition, usual class: inhibitors; note: potency is the fitted concentration of half-maximal effect; % is set by controls: 0 for no effect and ±100 for the full control effect; nearly all actives have a fitted effect of over 65% in size
#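 TGF-beta reporter screen: HEPG2 CAGA-GFP, 1% FBS, 500 pg/mL TGF-beta final, 18 h; per-cell GFP summed per well; curves fitted and categorized by class.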
# D3 antag: antagonists of human D3 dopamine receptor; P35462; D3R cells, DiscoveRx beta-arrestin luminescence, antagonist mode; hits give low values; max response, negative = inhibition, %; actives 2.5% (n = 360,000); AID 652054; in the data active = max response below about -50%; inconclusive = no clear call, values can overlap the other calls; note: % is set by controls: 0 for no effect and ±100 for the full control effect
# Target sequence (P35462 whole entry, looked up): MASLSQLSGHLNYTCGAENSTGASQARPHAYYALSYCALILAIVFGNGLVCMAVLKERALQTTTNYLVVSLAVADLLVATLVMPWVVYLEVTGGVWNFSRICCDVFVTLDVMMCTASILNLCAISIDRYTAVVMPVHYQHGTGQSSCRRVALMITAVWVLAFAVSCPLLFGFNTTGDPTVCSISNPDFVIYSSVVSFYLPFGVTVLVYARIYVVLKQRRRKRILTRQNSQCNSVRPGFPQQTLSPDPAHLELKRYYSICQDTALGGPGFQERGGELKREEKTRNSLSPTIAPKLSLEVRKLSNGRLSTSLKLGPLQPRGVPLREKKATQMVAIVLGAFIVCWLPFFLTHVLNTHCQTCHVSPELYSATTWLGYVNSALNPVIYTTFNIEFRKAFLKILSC
#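 Cells plated overnight at 1500 cells/well, then exposed to library compounds with dopamine controls for 90 minutes at 37 degrees C. DiscoveRx reagent added for 30–60 minutes at room temperature; luminescence read, quantitative HTS format.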
# HepG2 tox: kills HepG2 cells in TGF-b inhibitor counter-screen | Potency, µM (titrated, usually from 46.1 µM), inactives show top-dose activity change, negative = cytotoxicity, usual class: cytotoxic | HepG2 CAGA-GFP viability, ATP luminescence, 18 h | AID 588856 | actives 0.76% (n = 410,000); note: potency is the fitted concentration of half-maximal effect
#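 HepG2 CAGA-GFP cells (1000/well, DMEM with 1% FBS) received compound, then TGF-beta at 500 pg/mL final, and were incubated 18 hours at 37 degrees C. Viability was read by CellTiter-Glo luminescence. Media-only wells were set as complete cell-killing and DMSO as no toxicity.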
# DRD3 agonist: agonists of human D3 dopamine receptor. actives 0.58% (n = 410,000). D3R DiscoveRx beta-arrestin cells, luminescence, 90 min. max activation, %. P35462; in the data active = max activation above about 30%; note: 0% is about no effect
#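 Agonist-mode cell screen: cells plated at 1500/well and incubated overnight at 37 °C, then exposed to library compounds for 90 min at 37 °C. Detection reagent was added for 30–60 min at room temperature, and luminescence was read.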
# ATXN viability: cell viability loss in ATXN counter-screen. S2 cells (HEK-293 line with an ATXN2-luciferase reporter) viability, CellTiter-Fluor protease fluorescence, 24 h. Potency, µM (series often up to 56.7 µM), most hits filed as cytotoxic. actives 0.49% (n = 400,000). AID 651635; note: potency is the fitted concentration of half-maximal effect; nearly all actives have a fitted effect of over 40% in size
# ATXN2 expr inh: ATXN2 expression inhibition. actives 0.72% (n = 360,000). Potency, µM (titrated, usually from 57 µM), for inactives: at the top dose activity change, negative = inhibition, most hits filed as inhibitors. HEK-293 ATXN2-luciferase reporter, luminescence, 24 h; note: potency is the fitted concentration of half-maximal effect; % is set by controls: 0 for no effect and ±100 for the full control effect; nearly all actives have a fitted effect of over 55% in size
#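 qHTS (up to 57 uM final) was run with 24 h compound exposure of reporter cells at 37 °C. Each well was multiplexed: SteadyGlo luminescence measured ATXN2-luciferase expression after a fluorogenic Gly-Phe-AFC viability readout (25 uM final).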
# The depositor's hits bear a star; i = inactive; ? = inconclusive; . = no result shown; ! = repeats disagree; [ ] = remark or other dose. An excerpt weighted towards active compounds, which were near 4.7% of everything screened. Unless noted, calls come from the whole dose curve; as a rule, active = well fitted curve in the direction sought with a large enough effect; inconclusive = small, poorly fitted or top-dose-only effect, or another doubt; inactive = no such curve, though single readings can be large; an effect the other way counts as inactive or inconclusive.
SMILES,TGFb SMAD3 inh,D3 antag,HepG2 tox,DRD3 agonist,ATXN viability,ATXN2 expr inh
CC1(Oc2cccc(F)c2)CCN(Cc2csc3ccccc23)C1 (centres undefined),-17.4%,-106.0*,-39.5%,-11.3,i,5.0%
N#Cc1c(F)cccc1N1CCN(Cc2ccc3c(c2)OCO3)CC1,-1.1%,-91.0*,2.7%,-30.9,i,-31.6%
CCOc1cc(/C=C2/C(=O)ON=C2C)ccc1O,2.9%,8.8,-4.3%,0.4,i,14.1%
O=C(C[n+]1ccccc1)N/N=C/c1cc(Br)ccc1F,?,?,6.6%,-14.2,i,1.1%
CC(=O)c1ccc(-c2cc(C3C4C=CCC(C)C4C(=O)N3Cc3ccccc3)ccc2F)cc1 (centres undefined),0.0%,.,-6.3%,.,.,.
COCCCNC(=O)C[C@@H]1C[C@@]2(C(=O)OC)CC(C)(C)CC=C2N(CCc2ccc(OC)c(OC)c2)C1=O,.,-70.4*,.,-21.5,.,.
COc1cc(NC(=O)c2ccco2)c(OC)cc1NC(=O)CSc1ncc(-c2ccc(F)cc2)[nH]1,7.3%,41.3,-4.5%,31.4*,i,-5.6%
CCN(CC)CCNc1ccc(CO)c2oc3cc(Cl)ccc3c(=O)c12,-11.7%,-55.6*,-43.0%,-5.2,?,.
COc1cc2c(NC3CCN(C)CC3)nc(N3CCCN(C)CC3)nc2cc1OCCOCCN(C)C,18.9%,.,26.8%,.,.,.
CN(C)c1ccc(N=Nc2nc3ccccc3n2C)cc1,?,-74.5*,-130.0%,-19.6,.,.
CCN1CCN(c2ccc(NC(=O)c3cc(S(=O)(=O)N4CCCC4)ccc3Cl)cc2)CC1,-10.8%,12.1,-30.2%,-0.1,i,.
O=C1C=C(c2ccc(Oc3ccccc3)cc2)C[C@@H](c2ccc(F)cc2)C1,?,-72.7*,-9.5%,-8.3,i,-4.8%
CCOc1ccc(NC(=O)N(Cc2ccc(CC)cc2)Cc2cn[nH]c2-c2ccc(OC)cc2)cc1,8.91µM*,.,-16.8%,18.0,.,.
COC(=O)[C@@H]1CCCN1Cc1ccc2c(c1)CN(Cc1cccn1-c1ccccn1)CCO2,.,.,.,.,i,.
COCCNc1nc(C)cc(-c2cc(C(=O)NCc3ccccc3)on2)n1,-7.6%,-17.0,-11.6%,0.9,i,-5.6%
CCOc1cccc(C(=O)Nc2cccc(-c3nnc(-c4ccc(C)cc4)o3)c2)c1,0.0%,-25.3,21.1%,5.6,?,?
O=c1c2sc3ccccc3c2n(Cc2cccc(F)c2)c(=O)n1CCc1ccccc1,-13.1%,.,-7.3%,0.4,i,82.9%
OC(CNCCc1ccc(C(F)(F)F)cc1)COc1ccc2ccccc2c1 (centres undefined),?,-18.1,-91.8%,-19.6,.,28.2µM*
CCCCCCCCNCCS(=O)(=O)NC1CCCCC1,?,-90.9*,-96.1%,-37.1,?,?
Cc1cnnc2ccccc12,-15.9%,.,5.7%,.,.,.
CCN(CCN(C)C)C(=O)C1CCN(S(=O)(=O)c2c(C)noc2/C=C/c2ccccc2F)CC1,?,-54.1*,15.8µM*!,-2.2,?,.
NS(=O)(=O)c1ccc(N=Nc2ccc(=O)[nH]c2O)cc1,2.4%,-101.8*,7.3%,-16.5,?,-31.4%
c1ccc2c(c1)CCCc1cc(NCCN3CCOCC3)nnc1-2,22.4%,-24.1,-16.6%,-18.6,i,-1.3%
COc1ccccc1C(=O)N1CCN(Cc2cc(=O)oc3cc(C)ccc23)CC1,-9.3%,.,-13.0%,9.3,.,.
O=C(OCc1nnc(-c2ccccc2)o1)c1ccc(S(=O)(=O)NCc2ccco2)cc1,6.8%,-78.3*,-24.0%,-5.3,i,7.6%
SMILES,TGFb SMAD3 inh,D3 antag,HepG2 tox,DRD3 agonist,ATXN viability,ATXN2 expr inh
COc1ccccc1Cc1c(-c2cccc(Br)c2)nc2ccc(Br)cn12,?,-19.8,-22.9%,-3.7,?,-36.6%
OC1(c2ccc(Cl)c(C(F)(F)F)c2)CCN(CCCC(c2ccc(F)cc2)c2ccc(F)cc2)CC1,.,.,.,-16.0,17.8µM*,15.8µM*
CC(=O)Nc1ccc(NC(=O)Cn2cnc3c(cnn3C(C)(C)C)c2=O)cc1,0.0%,18.8,3.5%,-6.1,i,0.7%
CCc1nn(CC(=O)NCCCOC)c(=O)c2cc3ccccc3n12,?,.,-0.5%,6.7,.,.
c1ccc(-c2ccc(-c3nc(-c4ccccn4)no3)cc2)cc1,-6.2%,40.1,7.08µM*,15.3,i,?
Nc1nc2ccccc2n1S(=O)(=O)c1ccc([N+](=O)[O-])cc1,12.6µM*,-9.8,-84.8%,-8.2,i,-1.9%
Cc1ccc(C(=O)/C=C/c2ccc3c(c2)OCCO3)c(O)c1,-27.0%,2.5,-1.0%,0.7,?,64.1%
CCOc1ccccc1NC(=O)CCSc1nc2n[nH]c(C)c2c(=N)n1-c1ccccc1Cl,2.0%,25.7,-24.9%,30.3*,i,-30.3%
CC(C)N(Cc1ccccc1)S(=O)(=O)c1ccc(-c2cc(C(F)(F)F)on2)s1,0.0%,.,-22.1%,3.2,.,.
COc1cccc(CNC(=O)Cn2nc(C)c3sc4ccccc4c3c2=O)c1OC,8.6%,.,6.1%,-15.2,i,3.6%
COc1ccc(CCSc2n[nH]c(C(C)C)n2)cc1,-2.3%,.,-4.6%,.,.,.
CCn1c(N2CCN(S(=O)(=O)c3ccccc3C(F)(F)F)CC2)nc2ccccc21,-12.3%,5.4,-5.8%,31.9*,i,-5.4%
O=C1C=C(N2CCOCC2)c2cccc3cccc1c23,5.6%,-28.8,-5.5%,-14.7,?,.
O=C(CSc1nc(-c2ccccc2)[nH]c1-c1ccccc1)Nc1ccc2c(c1)OCCO2,?,.,10µM*,9.4,.,?
Clc1ncc(CN2CCN(c3ccccc3)CC2)s1,3.5%,-12.2,-12.1%,39.2*,i,-16.5%[11.3 µM]
Cc1ccc(NC(=O)COC(=O)c2nn(C)cc2Cl)cc1,28.6%,-3.5,2.9%,-0.1,i,2.8%
COc1ccc(OC)c(NC(=O)C2(C)CCN2Cc2cccc(OC)c2F)c1 (centres undefined),-18.8%,79.6,-9.6%,12.9,?,?
O=C1C(SCCO)=C(SCCO)C(=O)c2ccccc21,3.16µM*,-136.4*,7.08µM*!,-66.9,.,?
CCOC(=O)C1CCN(Cc2ccc(F)cc2)CC1,4.0%,?,8.4%,-48.5,i,-1.4%
Cc1ccccc1OCc1nc(-c2ccc(NC(=O)c3ccco3)cc2)no1,-0.8%,21.3,-24.2%,5.9,?,-3.0%
C#CC1(O)CC[C@H]2[C@@H]3CCC4=CCCC[C@@H]4[C@H]3CC[C@@]21C (some centres undefined),.,.,.,5.2,i,-20.1%
COc1ccc(Br)cc1/C=N/N1CCN(Cc2ccccc2)CC1,0.5%,2.9,-4.1%,-17.8,i,0.6%
